Molecules are shown by their SMILES. Where a name gives a salt, the structure may show the parent alone.

For the experiment, the system named is HEK293FT dCK*-IKZF1. As to the kind of experiment: relative growth recovery (pomalidomide 10 uM = 100%, DMSO = 0%); higher = more growth rescue (IKZF1 fusion degradation). Particulars: compound concentration: 5 uM; AraC concentration: 0.3 uM; overnight pretreatment + 4 days AraC. In short, it runs like this: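 Means of duplicates from different days are given for growth recovery, normalised per plate against a reference degrader and vehicle. The reference degrader set the 100% level and vehicle the 0% level. HEK293FT cells stably expressing a deoxycytidine kinase–IKZF1 fusion (300/well, 384-well) received 5 μM compound 2 h after seeding and, after overnight at 37 °C, 0.3 μM of a nucleoside suicide substrate plus medium for 4 days. Nuclei stained with Hoechst 33342 were then counted by whole-well imaging on day 5.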
For the compound `O=C(/C=C/c1ccc(O)c(O)c1)OCCc1ccccc1` [caffeic-acid-phenethyl-ester], the relative growth recovery is -7.03%.
As to `CCC(C)c1ccc(NC(=O)Cn2cnc3c2c(=O)n(C)c(=O)n3C)cc1` (stereo not given), the relative growth recovery was 1.29%.
For the compound `CN1CCC[C@@H]1CCO[C@](C)(c1ccccc1)c1ccc(Cl)cc1` [Clemastine Fumarate], the relative growth recovery was 2.26%.
For the compound `O=[N+]([O-])c1ccc2nc(COCc3nc4ccc([N+](=O)[O-])cc4[nH]3)[nH]c2c1`, the relative growth recovery is 4.2%.
Consider `COc1ccc2nc3cc(Cl)ccc3c(Nc3cc(CN4CCCC4)c(O)c(CN4CCCC4)c3)c2n1`, for which the relative growth recovery was -10.1%.

For the origin of these results see the supplement of paper PMC12340641.
